# Assay results taken from the supplement of paper PMC10849652.
# About 7,900 targets were measured; listed, in parts, are those with a hit and a random draw of the rest. About 0.6% of all pairs of compound and target were hits. Unmarked numbers belong to inactive results.
# Assays:
# Assay in all cases: log2 fold change, soluble protein after heating vs DMSO (PISA); higher = thermal stabilisation; K562 cells, 10 uM, 30 min; active = over 0.2 and 3.5 SD of the protein, either way, in both replicates (recomputed)
# saracatinib = compound: CN1CCN(CCOc2cc(OC3CCOCC3)c3c(Nc4c(Cl)ccc5c4OCO5)ncnc3c2)CC1 [saracatinib]
# In short: (§1)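 For each measurement, 10 μM compound was applied for 30 min to K562 cells at 2×10^6 cells/mL. Aliquots were heated for 3 min across 48°C-58°C, pooled, and extracted in PBS with 0.5% NP-40 at 4°C; the supernatant after 21,000xg for 90 min was soluble protein. This was quantified by TMTpro 16plex LC-MS/MS with channel sums equalised, and thermal stability was reported relative to control samples from duplicates, on a log2 fold-change scale.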
# sotrastaurin = compound: CN1CCN(c2nc(C3=C(c4c[nH]c5ccccc45)C(=O)NC3=O)c3ccccc3n2)CC1 [sotrastaurin]
# In short: as §1
# alvocidib = compound: CN1CC[C@H](c2c(O)cc(O)c3c(=O)cc(-c4ccccc4Cl)oc23)[C@H](O)C1 [alvocidib]
# In short: as §1
# Tubastatin A = compound: CN1CCc2c(c3ccccc3n2Cc2ccc(C(=O)NO)cc2)C1 [Tubastatin A]
# In short: as §1
# [1] = compound: CNC(=O)C1=CC=CC=C1NC2=NC(=NC=C2Cl)NC3=C(C=C(C=C3)N4CCOCC4)OC
# In short: as §1
# defactinib = compound: CNC(=O)c1ccc(Nc2ncc(C(F)(F)F)c(NCc3nccnc3N(C)S(C)(=O)=O)n2)cc1 [defactinib]
# In short: as §1
# rucaparib = compound: CNCc1ccc(-c2[nH]c3cc(F)cc4c3c2CCNC4=O)cc1 [rucaparib]
# In short: as §1
# [2] = compound: CNc1nc(-c2ccc3c(N)n[nH]c3c2)cc(N2C[C@@H](C(=O)NC3CCCCC3)CC[C@H]2C)n1
# In short: as §1
# encorafenib = compound: COC(=O)N[C@@H](C)CNc1nccc(-c2cn(C(C)C)nc2-c2cc(Cl)cc(NS(C)(=O)=O)c2F)n1 [encorafenib]
# In short: as §1
# [3] = compound: COC(=O)[C@H](CCSC)NC(=O)C1=C(C=C(C=C1)NC[C@H](CS)N)C2=CC=CC=C2
# In short: as §1
# [4] = compound: COC1=CC=C(C=C1)CN2C=CC3=C2C=C(C=C3)C(=O)NO
# In short: as §1
# filanesib = compound: CON(C)C(=O)N1N=C(c2cc(F)ccc2F)S[C@@]1(CCCN)c1ccccc1 [filanesib]
# In short: as §1
# zotarolimus = compound: CO[C@H]1C[C@@H]2CC[C@@H](C)[C@@](O)(O2)C(=O)C(=O)N2CCCC[C@H]2C(=O)O[C@H]([C@H](C)C[C@@H]2CC[C@H](n3cnnn3)[C@H](OC)C2)CC(=O)[C@H](C)/C=C(\C)[C@@H](O)[C@@H](OC)C(=O)[C@H](C)C[C@H](C)/C=C/C=C/C=C/1C [zotarolimus]
# In short: as §1
# idasanutlin = compound: COc1cc(C(=O)O)ccc1NC(=O)[C@@H]1N[C@@H](CC(C)(C)C)[C@](C#N)(c2ccc(Cl)cc2F)[C@H]1c1cccc(Cl)c1F [idasanutlin]
# In short: as §1
# alisertib = compound: COc1cc(Nc2ncc3c(n2)-c2ccc(Cl)cc2C(c2c(F)cccc2OC)=NC3)ccc1C(=O)O [alisertib]
# In short: as §1
# [5] = compound: COc1cc2nc(-c3cc(F)ccc3O)nc(N[C@@H]3CNC[C@H]3C(C)(C)O)c2cc1OC
# In short: as §1
# gefitinib = compound: COc1cc2ncnc(Nc3ccc(F)c(Cl)c3)c2cc1OCCCN1CCOCC1 [gefitinib]
# In short: as §1
# [6] = compound: COc1cccc2cc(-c3nc([C@H]4CC[C@H](C(=O)O)CC4)n4ncnc(N)c34)[nH]c12
# In short: as §1
# lapatinib = compound: CS(=O)(=O)CCNCc1ccc(-c2ccc3ncnc(Nc4ccc(OCc5cccc(F)c5)c(Cl)c4)c3c2)o1 [lapatinib]
# In short: as §1
# pictilisib = compound: CS(=O)(=O)N1CCN(Cc2cc3nc(-c4cccc5[nH]ncc45)nc(N4CCOCC4)c3s2)CC1 [pictilisib]
# In short: as §1
# UniProt Q07666, sequence (Q07666 whole entry, looked up): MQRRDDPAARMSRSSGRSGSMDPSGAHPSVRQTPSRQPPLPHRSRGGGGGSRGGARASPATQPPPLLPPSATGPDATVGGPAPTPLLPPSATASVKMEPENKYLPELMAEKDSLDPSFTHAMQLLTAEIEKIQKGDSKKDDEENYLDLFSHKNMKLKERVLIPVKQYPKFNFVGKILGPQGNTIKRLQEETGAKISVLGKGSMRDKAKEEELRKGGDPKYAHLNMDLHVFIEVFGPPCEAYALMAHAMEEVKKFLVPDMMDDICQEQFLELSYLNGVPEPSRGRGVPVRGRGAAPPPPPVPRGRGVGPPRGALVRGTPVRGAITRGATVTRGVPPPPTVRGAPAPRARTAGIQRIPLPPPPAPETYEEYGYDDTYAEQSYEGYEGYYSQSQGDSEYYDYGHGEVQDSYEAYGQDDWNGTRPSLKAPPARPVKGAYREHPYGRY
# UniProt Q16539, sequence (Q16539 whole entry, looked up): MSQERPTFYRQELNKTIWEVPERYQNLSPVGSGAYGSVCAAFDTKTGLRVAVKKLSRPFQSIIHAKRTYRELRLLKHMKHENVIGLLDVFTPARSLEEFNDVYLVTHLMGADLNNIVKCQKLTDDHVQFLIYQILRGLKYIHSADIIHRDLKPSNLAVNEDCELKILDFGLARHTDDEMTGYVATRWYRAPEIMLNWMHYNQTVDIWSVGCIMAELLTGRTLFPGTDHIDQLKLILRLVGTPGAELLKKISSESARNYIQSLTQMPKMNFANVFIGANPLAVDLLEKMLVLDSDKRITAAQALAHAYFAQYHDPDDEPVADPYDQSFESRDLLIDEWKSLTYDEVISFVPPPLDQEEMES
# UniProt Q8IWB1, sequence (Q8IWB1 whole entry, looked up): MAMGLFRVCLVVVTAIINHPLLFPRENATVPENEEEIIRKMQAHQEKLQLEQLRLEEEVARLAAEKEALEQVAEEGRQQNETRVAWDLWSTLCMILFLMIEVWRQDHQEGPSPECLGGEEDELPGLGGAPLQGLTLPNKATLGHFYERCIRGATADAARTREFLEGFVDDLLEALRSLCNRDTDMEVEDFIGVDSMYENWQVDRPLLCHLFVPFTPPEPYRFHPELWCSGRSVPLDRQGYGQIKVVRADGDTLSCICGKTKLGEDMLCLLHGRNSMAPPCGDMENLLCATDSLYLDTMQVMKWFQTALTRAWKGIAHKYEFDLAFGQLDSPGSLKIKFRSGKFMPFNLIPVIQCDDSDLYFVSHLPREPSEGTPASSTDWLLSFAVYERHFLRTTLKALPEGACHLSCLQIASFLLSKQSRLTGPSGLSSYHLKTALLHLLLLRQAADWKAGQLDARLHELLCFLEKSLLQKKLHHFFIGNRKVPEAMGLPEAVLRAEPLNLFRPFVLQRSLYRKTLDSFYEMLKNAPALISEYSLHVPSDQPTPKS
# UniProt Q7Z4S6, sequence (Q7Z4S6 whole entry, looked up): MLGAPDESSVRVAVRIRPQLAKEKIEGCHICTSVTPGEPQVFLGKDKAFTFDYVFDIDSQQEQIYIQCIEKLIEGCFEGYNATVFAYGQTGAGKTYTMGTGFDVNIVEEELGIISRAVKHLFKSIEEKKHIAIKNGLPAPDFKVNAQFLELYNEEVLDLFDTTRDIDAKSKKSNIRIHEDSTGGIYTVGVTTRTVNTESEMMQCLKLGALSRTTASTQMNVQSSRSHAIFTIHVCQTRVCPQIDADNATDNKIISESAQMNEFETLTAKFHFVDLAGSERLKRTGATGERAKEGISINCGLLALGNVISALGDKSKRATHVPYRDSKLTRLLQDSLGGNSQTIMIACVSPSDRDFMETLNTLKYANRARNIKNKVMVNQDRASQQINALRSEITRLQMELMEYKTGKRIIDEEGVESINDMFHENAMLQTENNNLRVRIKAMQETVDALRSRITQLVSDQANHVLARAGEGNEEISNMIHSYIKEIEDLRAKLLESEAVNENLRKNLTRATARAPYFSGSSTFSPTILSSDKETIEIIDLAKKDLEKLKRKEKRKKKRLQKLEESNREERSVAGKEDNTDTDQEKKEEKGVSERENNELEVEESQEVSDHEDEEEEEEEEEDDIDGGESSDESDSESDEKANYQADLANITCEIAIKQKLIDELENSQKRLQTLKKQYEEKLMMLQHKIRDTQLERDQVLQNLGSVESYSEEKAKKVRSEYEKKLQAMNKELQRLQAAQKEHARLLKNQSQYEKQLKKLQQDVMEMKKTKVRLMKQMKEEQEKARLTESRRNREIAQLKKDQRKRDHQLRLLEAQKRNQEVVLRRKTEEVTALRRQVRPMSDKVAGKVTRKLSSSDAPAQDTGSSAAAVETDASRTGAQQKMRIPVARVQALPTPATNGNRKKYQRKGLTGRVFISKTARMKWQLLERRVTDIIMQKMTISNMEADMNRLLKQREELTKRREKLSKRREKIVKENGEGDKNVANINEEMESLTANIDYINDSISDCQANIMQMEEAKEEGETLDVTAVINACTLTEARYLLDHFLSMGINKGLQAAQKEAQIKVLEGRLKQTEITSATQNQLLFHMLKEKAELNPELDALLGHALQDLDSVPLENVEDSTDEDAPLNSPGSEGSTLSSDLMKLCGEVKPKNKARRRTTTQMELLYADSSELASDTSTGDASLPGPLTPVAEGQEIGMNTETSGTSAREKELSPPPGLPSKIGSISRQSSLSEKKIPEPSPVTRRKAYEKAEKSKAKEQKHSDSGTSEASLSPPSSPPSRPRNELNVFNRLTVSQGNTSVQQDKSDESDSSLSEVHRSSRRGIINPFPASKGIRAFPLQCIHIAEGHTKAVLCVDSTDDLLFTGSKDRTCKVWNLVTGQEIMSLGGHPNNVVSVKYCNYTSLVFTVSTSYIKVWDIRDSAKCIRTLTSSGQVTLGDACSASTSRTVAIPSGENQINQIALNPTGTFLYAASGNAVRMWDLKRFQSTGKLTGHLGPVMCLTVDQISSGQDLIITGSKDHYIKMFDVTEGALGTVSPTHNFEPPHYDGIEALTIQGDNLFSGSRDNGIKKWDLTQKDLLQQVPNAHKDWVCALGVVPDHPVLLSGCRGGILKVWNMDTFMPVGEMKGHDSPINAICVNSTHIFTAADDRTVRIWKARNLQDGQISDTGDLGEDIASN
# UniProt Q9C0E8, sequence (Q9C0E8 whole entry, looked up): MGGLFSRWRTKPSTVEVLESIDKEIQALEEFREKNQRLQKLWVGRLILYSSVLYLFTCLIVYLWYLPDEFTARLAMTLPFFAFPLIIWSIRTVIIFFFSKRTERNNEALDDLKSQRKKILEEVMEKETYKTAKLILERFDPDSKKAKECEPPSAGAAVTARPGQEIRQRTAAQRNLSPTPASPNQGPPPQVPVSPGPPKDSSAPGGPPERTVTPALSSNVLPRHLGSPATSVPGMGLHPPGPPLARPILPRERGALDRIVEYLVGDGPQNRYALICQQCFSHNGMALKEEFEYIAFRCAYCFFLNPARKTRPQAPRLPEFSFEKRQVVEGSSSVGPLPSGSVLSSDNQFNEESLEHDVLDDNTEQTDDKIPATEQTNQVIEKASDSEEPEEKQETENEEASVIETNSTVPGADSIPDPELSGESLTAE
# UniProt Q9H0B6, sequence (Q9H0B6 whole entry, looked up): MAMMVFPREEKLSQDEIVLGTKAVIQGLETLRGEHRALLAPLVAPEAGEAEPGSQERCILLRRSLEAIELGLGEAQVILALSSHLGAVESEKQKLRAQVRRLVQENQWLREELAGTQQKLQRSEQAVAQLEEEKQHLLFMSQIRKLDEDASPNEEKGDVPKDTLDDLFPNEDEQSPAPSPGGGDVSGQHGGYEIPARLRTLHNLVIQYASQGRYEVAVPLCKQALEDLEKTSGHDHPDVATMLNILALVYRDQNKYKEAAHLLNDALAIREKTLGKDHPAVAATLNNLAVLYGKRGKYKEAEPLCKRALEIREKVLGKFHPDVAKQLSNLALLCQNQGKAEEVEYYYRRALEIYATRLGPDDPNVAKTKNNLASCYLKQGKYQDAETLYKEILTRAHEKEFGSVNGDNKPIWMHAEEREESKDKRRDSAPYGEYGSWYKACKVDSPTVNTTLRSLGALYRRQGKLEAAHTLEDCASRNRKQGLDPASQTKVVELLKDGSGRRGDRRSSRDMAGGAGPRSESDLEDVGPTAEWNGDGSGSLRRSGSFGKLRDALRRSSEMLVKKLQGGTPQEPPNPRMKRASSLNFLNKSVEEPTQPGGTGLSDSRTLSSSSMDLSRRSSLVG
# UniProt Q86X29, sequence (Q86X29 whole entry, looked up): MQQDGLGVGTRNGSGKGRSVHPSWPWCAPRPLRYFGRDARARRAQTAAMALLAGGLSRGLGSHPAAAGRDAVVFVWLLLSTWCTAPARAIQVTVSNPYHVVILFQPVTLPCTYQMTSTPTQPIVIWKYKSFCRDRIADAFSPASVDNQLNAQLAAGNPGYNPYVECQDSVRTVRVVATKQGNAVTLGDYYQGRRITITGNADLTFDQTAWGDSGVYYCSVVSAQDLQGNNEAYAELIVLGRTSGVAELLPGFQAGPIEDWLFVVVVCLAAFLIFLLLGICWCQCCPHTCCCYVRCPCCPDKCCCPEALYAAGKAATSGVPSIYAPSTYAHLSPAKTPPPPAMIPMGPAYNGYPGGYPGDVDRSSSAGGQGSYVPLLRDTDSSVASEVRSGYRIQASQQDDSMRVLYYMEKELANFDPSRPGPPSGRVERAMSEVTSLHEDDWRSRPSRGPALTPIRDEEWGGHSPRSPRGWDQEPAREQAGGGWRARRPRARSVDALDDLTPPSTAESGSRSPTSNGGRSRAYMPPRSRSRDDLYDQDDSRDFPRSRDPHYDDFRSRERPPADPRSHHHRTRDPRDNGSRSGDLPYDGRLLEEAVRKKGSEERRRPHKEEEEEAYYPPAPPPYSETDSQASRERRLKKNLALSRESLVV
# UniProt P14174, sequence (P14174 whole entry, looked up): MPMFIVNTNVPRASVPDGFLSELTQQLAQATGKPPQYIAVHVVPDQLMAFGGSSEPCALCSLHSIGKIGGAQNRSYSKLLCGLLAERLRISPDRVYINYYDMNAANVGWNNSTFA
# UniProt Q8WV07, sequence (Q8WV07 whole entry, looked up): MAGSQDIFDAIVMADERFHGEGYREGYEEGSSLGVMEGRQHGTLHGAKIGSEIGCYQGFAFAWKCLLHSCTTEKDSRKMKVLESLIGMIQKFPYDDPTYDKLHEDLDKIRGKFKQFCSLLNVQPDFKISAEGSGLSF
Target,log2 fold change (saracatinib),log2 fold change (sotrastaurin),log2 fold change (alvocidib),log2 fold change (Tubastatin A),log2 fold change [1],log2 fold change (defactinib),log2 fold change (rucaparib),log2 fold change [2],log2 fold change (encorafenib),log2 fold change [3],log2 fold change [4],log2 fold change (filanesib),log2 fold change (zotarolimus),log2 fold change (idasanutlin),log2 fold change (alisertib),log2 fold change [5],log2 fold change (gefitinib),log2 fold change [6],log2 fold change (lapatinib),log2 fold change (pictilisib)
LEMD2 (UniProt Q8NC56),-0.048,0.004,0.061,0.014,-0.058,-0.126,0.11,0.041,0.023,0.013,-0.051,-0.211,0,-0.008,0.044,-0.271,0.061,0.047,0.133,-0.007
KLC2 (UniProt Q9H0B6),-0.107,-0.032,-0.095,0.086,-0.017,-0.13,0.001,0.051,0.036,-0.051,0.06,-0.038,-0.028,-0.065,-0.047,-0.133,0.017,0,-0.005,0.083
KDELR2 (UniProt P33947),0.094,0.061,0.018,-0.295,0.04,-0.004,-0.072,-0.058,-0.005,0.023,-0.155,-0.105,0.035,-0.162,-0.014,-0.136,-0.064,0.048,-0.127,-0.013
MIF (UniProt P14174),-0.029,-0.005,-0.001,-0.065,0.82,-0.019,0.026,-0.105,-0.058,0.06,0.027,0.024,0.029,0.043,0.043,-0.082,0.082,-0.043,-0.034,-0.141
LSR (UniProt Q86X29),-0.003,0.023,-0.018,0.012,-0.074,-0.053,-0.023,0.095,0.042,0.031,0.107,0.116,-0.011,-0.022,-0.122,0.027,0.021,0.033,-0.056,0.121
MAGEA9 (UniProt P43362),0.041,-0.037,-0.346,-0.038,-0.001,-0.175,-0.153,0.015,0.039,-0.082,-0.246,0.003,0.015,0.087,0.057,0.024,0.034,0.033,-0.018,-0.018
INTS7 (UniProt Q9NVH2),0.035,-0.503 (active),-0.095,0,0.529 (active),-0.096,0.019,-0.003,0.036,-0.019,0.05,-0.022,-0.007,-0.052,-0.029,0.05,-0.052,-0.012,-0.015,0.148
KIF21A isoform 4 (UniProt Q7Z4S6),0.001,-0.006,0.134,0.094,0.001,0.016,0.109,0.077,0.175,-0.072,0.014,0.028,0.051,0.07,0.051,0.163,-0.028,-0.126,0.001,0.037
IRF2BPL (UniProt Q9H1B7),0.003,-0.044,-0.079,0.053,0.032,-0.038,0.015,-0.045,-0.06,-0.027,0.283,-0.025,0.029,0.033,0.058,0.015,-0.016,-0.027,-0.015,0.071
LTO1 (UniProt Q8WV07),0.071,-0.003,-0.01,-0.288,0.01,0.051,0.03,0.073,-0.016,-0.314 (active),-0.06,-0.06,0.062,-0.093,0.118,0.036,0.017,-0.001,-0.016,0.038
KHDRBS1 (UniProt Q07666),0.025,0.018,0.027,-0.006,0,0.042,0.248 (active),-0.009,-0.009,-0.05,0.06,0.041,-0.012,0.002,0.014,0.129,0.026,0.008,-0.072,-0.072
IMMT isoform 4 (UniProt Q16891),-0.012,-0.002,-0.009,-0.033,-0.014,-0.012,-0.055,-0.007,0.012,0.002,-0.008,-0.122,-0.007,-0.082,-0.049,-0.146,-0.005,0.013,-0.047,0.005
LNPK (UniProt Q9C0E8),0.085,0.047,-0.006,-0.034,0.012,0.009,-0.015,-0.045,-0.013,0.039,0.007,-0.005,-0.049,-0.002,-0.034,0.001,0.025,0.079,-0.008,0.017
MAPK14 isoform 2 (UniProt Q16539),0.486,-0.085,-0.021,0.145,0.559,-0.25,0.127,-0.029,0.91 (active),-0.014,0,0.016,-0.033,-0.018,-0.058,-0.005,0.811,0.319,-0.034,-0.114
LMF2 (UniProt Q9BU23),0.006,-0.043,0.035,0.048,0.007,0,0.082,-0.02,0.052,-0.04,-0.041,-0.011,-0.027,-0.02,-0.025,-0.014,0.013,-0.021,0.062,-0.095
ITPRIP (UniProt Q8IWB1),-0.028,0.016,-0.116,0.034,0.011,-0.037,0.034,-0.084,-0.009,0.013,-0.042,-0.022,-0.024,0.014,0.012,-0.021,0.018,-0.043,-0.038,0.049
